Growth data for nine compounds are collected here from PubChem BioAssay (NCI).

Common to all, as to test: NCI-60 one-dose screen, 48 h (100 = growth as untreated, 0 = no growth, -100 = all killed)
What all share (settings): 10 µM unless noted

The subject of assay [1] is SK-MEL-2 melanoma.
In assay [2] the test system is SN12C renal.
The subject of assay [3] is UO-31 renal.
Assay [4] relates to TK-10 renal.
The test system of assay [5] is ACHN renal.
Assay [6] has as its system CAKI-1 renal.
Assay [7] deals with A498 renal.
Assay [8] concerns CCRF-CEM leukemia.
Assay [9] deals with MOLT-4 leukemia.
In assay [10] the test system is SR leukemia.
The subject of assay [11] is RPMI-8226 leukemia.
Assay [12] concerns OVCAR-8 ovarian.
Assay [13] concerns OVCAR-5 ovarian.
Assay [14] concerns OVCAR-4 ovarian.
For assay [15], the system named is SK-OV-3 ovarian.
Assay [16] has as its system IGROV1 ovarian.
Assay [17] has as its system OVCAR-3 ovarian.
Assay [18] concerns HS 578T breast.
Assay [19] has as its system NCI/ADR-RES ovarian.
For assay [20], the system named is EKVX NSCLC.

Compounds without any hit were thinned out: in the full panel of roughly 83,000, 20% have a hit.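 Single-concentration screen, 48 h exposure, 96-well plates. Endpoint: percent growth. Below 10 = active.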 Values without a mark were called inactive. The source made the active and inactive calls.

As for `CNc1ccccc1C(=O)N/N=C/C=C/c1ccccc1`, the growth in assay [1] was 3.74% (active); in assay [2] it was 48.7%; in [3], 43.8%; in assay [4], 31.1%; in assay [5] it was 58.2%; in [6], 12.7%. The growth is -8.31% (active) in assay [7]; 12% in [8]; 18.5% in assay [9]; 2.42% (active) in assay [10]; 25.1% in [11]; 6.6% (active) in assay [12]. In addition, the growth in assay [13] was 47.1%; in [14] it was 85.6%; in [15], 7.51% (active); in assay [16] it was 23%; in assay [17], -23.7% (active); in [18], 16.5%. The growth in assay [19] is 3.92% (active).

Regarding `c1ccc(Oc2c3ccccc3nc3ccccc23)cc1`, the growth is 39.9% in [1]; 62.1% in assay [20]; 43.8% in [3]; 57.6% in assay [4]; -20.4% (active) in assay [6]; 33% in [7]. Moreover, the growth in assay [8] was 14.2%; in assay [9], 14.5%; in assay [10], -0.679% (active); in assay [11], -20.9% (active); in assay [12], 23.7%; in assay [13], 35.3%. The growth in [14] is 15%; in assay [15], 39%; in assay [16] it was -9.18% (active); in [17] it was -3.62% (active); in assay [18], 12.2%; in [19] it was 47.6%.

As to `Cn1c(=O)c2[nH]c(CCCCC(=O)O)nc2n(C)c1=O`, the growth in [1] was 111%; in [20] it was 131%; in assay [3], 105%; in [4], 98.4%; in [5], 103%; in [6], 106%. In addition, the growth is 113% in [7]; 75.6% in assay [8]; 102% in [9]; 112% in assay [10]; 91.2% in assay [11]; 101% in assay [12]. For the same compound, the growth in [13] is 112%; in [14] it was 124%; in assay [15], 113%; in assay [16], 110%; in [17], 113%; in assay [19] it was 108%.

For `C=C(OC(C)=O)c1ccccc1`, the growth in assay [1] was 96.9%; in [20] it was 111%; in assay [3], 101%; in [4] it was 100%; in assay [5] it was 115%; in assay [7] it was 95.3%. Also, the growth in assay [8] is 83.5%; in assay [10], 80.7%; in assay [11], 70.3%; in assay [12], 101%; in [13], 106%; in assay [14], 115%. The growth in assay [15] is 96%; in [16] it was 113%; in assay [17], 112%; in assay [18], 90.7%; in [19], 109%.

For `CC1CC2C3CCC4=CC(=O)CCC4(C)C3CCC2(C)C1(O)C(=O)CO` (stereo unspecified), the growth in assay [1] was 99.2%; in assay [20], 99.4%; in assay [3] it was 92.2%; in [4], 117%; in assay [5], 124%; in assay [6] it was 94.9%. Besides, the growth in assay [7] is 73%; in assay [8], 90.6%; in [9] it was 71.9%; in [10], 107%; in assay [11] it was 77.1%; in assay [12] it was 105%. Also, the growth in assay [13] was 104%; in [15] it was 102%; in assay [16] it was 117%; in assay [17] it was 132%; in assay [18] it was 123%; in assay [19], 114%.

For the compound `C=C1C(=O)C2CCC1C2` (stereo unspecified), the growth in assay [1] was 101%; in assay [20], 109%; in assay [3], 82.2%; in assay [4] it was 109%; in [5], 112%; in assay [6], 101%. For the same compound, the growth in assay [7] was 93.7%; in assay [9], 94.7%; in [10], 96.7%; in [11] it was 106%; in [12] it was 109%; in assay [13] it was 101%. Further, the growth in assay [14] was 111%; in assay [15], 105%; in [16], 111%; in assay [17] it was 95.2%; in [18], 73.7%; in assay [19], 105%.

Consider `NC(CO)(CO)c1ccccc1`, for which the growth is 107% in assay [1]; 113% in [20]; 88.6% in assay [3]; 96.9% in assay [4]; 112% in assay [5]; 101% in [7]. Also, the growth is 90% in assay [8]; 108% in assay [9]; 96.7% in assay [10]; 94.2% in [11]; 103% in assay [12]; 101% in assay [13]. The growth in [14] was 104%; in [15], 105%; in assay [16], 104%; in assay [17], 97.5%; in [18], 95.5%; in [19] it was 111%.

With `O=C(N/N=C\c1ccc(Cl)cc1Cl)c1ccncc1`, the growth in assay [1] is 94.4%; in [20] it was 101%; in assay [3], 90.7%; in [4], 91.4%; in [5], 105%; in assay [6], 99%. The growth in [7] is 95.8%; in assay [8] it was 99.6%; in assay [9], 94.5%; in [11], 91.5%; in assay [12], 101%; in [13], 105%. The growth in [14] is 106%; in assay [16], 96.3%; in assay [17], 113%; in assay [18] it was 123%; in assay [19], 102%.

As for `C#CC(O)c1ccccc1` (stereo unspecified), the growth is 106% in [1]; 103% in assay [20]; 101% in [3]; 99.5% in assay [4]; 104% in [5]; 103% in assay [6]. Besides, the growth in assay [7] was 94.2%; in assay [9], 99.4%; in [10], 106%; in [11] it was 104%; in [12] it was 103%; in assay [13], 101%. Moreover, the growth in assay [14] is 105%; in [15], 103%; in assay [16] it was 108%; in [17] it was 106%; in assay [18], 107%; in assay [19], 107%.
